Compound activity: PubChem, National Center for Advancing Translational Sciences (NCATS)
VACV mCherry inh – vaccinia inhibition (mCherry reporter). Vaccinia virus mCherry reporter infection, fluorescence. Potency, µM (top dose mostly 36.5 µM), for inactives: at the highest dose activity change, negative = inhibition, hits mostly inhibitors. hit rate 0.63% among 310,000; calls by dose curve; tested in A549 cells; also: nearly all actives have a fitted effect of over 35% in size
LASV entry inh – inhibitors of Lassa virus binding or cell entry. AID 540256. hit rate 1.2% among 300,000. Lassa virus pseudotype entry inhibition, cell reporter. Potency, µM (titrated, usually from 37.9 µM), without a hit: at the highest dose activity change, negative = inhibition, actives largely listed as inhibitors; calls by dose curve; tested in HEK293 cells; also: nearly all actives have a fitted effect of over 50% in size
Marburg entry inh – inhibitors of Marburg virus binding or cell entry; AID 540276; Potency, µM (doses to about 37.8 µM), without a hit: at the top dose activity change, negative = inhibition, actives largely listed as inhibitors; hit rate 1.8% among 300,000; Marburg virus pseudotyped entry inhibition, cell reporter; calls by dose curve; tested in HEK293 cells
HCV inhibitor – inhibitors of hepatitis C virus infection; AID 651820; hit rate 3.4% among 340,000; Potency, µM (highest dose often 41.8 µM), inactives show at the highest dose activity change, negative = inhibition, hits mostly inhibitors; Huh7.5.1 HCVcc-Cre infection, luciferase reporter, 44 h; active = well fitted inhibition curve with a large enough effect; inconclusive = small, poorly fitted or top-dose-only effect, or another doubt; inactive = no such curve, though single readings can be large or run the other way
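Infectious HCV cell culture screen: compound-treated cells (1,000/well, pre-plated 4 h) are infected with HCVcc-Cre at roughly 0.5 moi and grown 44 h. Infection is quantified by luciferase signal after 15 min substrate incubation at room temperature.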
VACV Venus inh – vaccinia inhibition (Venus reporter); Vaccinia virus Venus reporter expression, fluorescence; Potency, µM (top dose mostly 36.5 µM), for inactives: at the highest dose activity change, negative = inhibition, actives largely listed as inhibitors; hit rate 0.46% among 330,000; calls by dose curve; tested in A549 cells; also: nearly all actives have a fitted effect of over 30% in size
Numbers without * were called inactive; i = inactive; ? = inconclusive; · = no result given; [ ] = another dose, or the depositor's remark. Hits are enriched below; roughly 4.6% of the tested compounds scored in any of these assays. % is scaled to controls: 0 for no effect and ±100 for the full control effect; potency is read from the fitted curve at half-maximal effect.

SMILES	VACV mCherry inh	LASV entry inh	Marburg entry inh	HCV inhibitor	VACV Venus inh
COc1ccc(NC(=O)c2ccc3ccccc3n2)cc1S(=O)(=O)N1CCCCC1	-15%	?	?	5.6µM*	-5%
CCOc1ccccc1C(=O)Nc1nccs1	·	21%	?	5.6µM*	-11%
CCOc1ccc(C2C(=O)N(C3CCCCCC3)CC(=O)N2CCC2=CCCCC2)cc1OC (stereo not drawn)	-9%	-26%[46.1 µM]	·	·	-8%
CC(C)(C)c1csc(NNC(=O)c2ccc(Cl)cc2)n1	7.1µM*	?	?	?	?
COc1cccc(-c2ccc(O)c(CNCc3cccc4ccccc34)c2)n1	i	·	·	·	-12%
CC1COC2=C1C(=O)C(=O)c1c2ccc2c1CCCC2(C)C (stereo not drawn)	-5%	·	·	·	9%
COc1ccc(OC)c(Nc2nc(-c3ccccc3O)nc3ccccc23)c1	-18%	-3%	-1%[46.1 µM]	?	7%
CCCSC1=C(C#N)C(c2cccs2)C(C(=O)Nc2ccccc2)=C(C)N1 (stereo not drawn)	·	?	?	11µM*	?
CS(=O)(=O)N(CC(=O)Nc1ccc(Br)cc1)c1ccccc1Br	-5%	-9%[46.1 µM]	·	·	1%
CCC1(c2ccc(Cl)cc2)NC(=O)N(CC(=O)NCc2ccc(F)cc2)C1=O (stereo not drawn)	-25%	?	?	-1%	-25%
CCCN(C(=O)Cn1nc(Cc2cccnc2)c2ccccc2c1=O)c1ccc(C(C)C)cc1	-13%	-19%[46.1 µM]	?	·	-10%
CCCCNc1nc(Oc2ccc(OCC)nn2)nc(N2CCOCC2)n1	-6%	9%[46.1 µM]	-7%[46.1 µM]	·	3%
CCC(C)c1ccc(NC(=S)NC2CCN(Cc3ccccc3)CC2)cc1 (stereo not drawn)	?	?	11µM*	10µM*	10µM*
FC(F)(F)c1cccc(Cn2c3[n+](c4ccc(C(F)(F)F)cc42)CCCCC3)c1	-4%	-1%	?	23%	-1%
Cc1oc(-c2ccccc2NC(=O)c2ccsc2)nc1CN(C)CC1CC=CCC1 (stereo not drawn)	-8%	·	·	·	8%
Cc1ccc(NC(=O)c2sc3nc(-c4ccc(F)cc4)cn3c2C)c(C)c1	-29%	0%[46.1 µM]	·	·	-22%
C=C[C@]1(C)C=C2C(=O)[C@@]3(O)OC(=O)[C@@]4(CCCC(C)(C)[C@H]34)[C@@]2(O)CC1	8.9µM*	·	·	·	10µM*
COc1cc(CNCc2ccc(OC)c(OC)c2OC)cc(OC)c1	·	4%	?	10µM*	·
C=C1C=C(C(F)F)n2ncc(C(=O)NCc3ccc(OC)c(OC)c3)c2N1	-13%	·	·	·	?
Cc1ccc(C(=O)Nc2ccc(S(=O)(=O)O)c3cc(S(=O)(=O)O)cc(S(=O)(=O)O)c23)cc1NC(=O)c1cccc(NC(=O)Nc2cccc(C(=O)Nc3cc(C(=O)Nc4ccc(S(=O)(=O)O)c5cc(S(=O)(=O)O)cc(S(=O)(=O)O)c45)ccc3C)c2)c1	-12%	8.9µM*	3.1µM*	·	-17%
CC1=C(C(N)=O)C(c2cccs2)n2ncnc2N1 (stereo not drawn)	i	?	?	0%	-12%
CCN1C(=O)[C@H]2[C@@H](c3ccc(-c4ccc(Cl)c(Cl)c4)c(OC)c3)N[C@@](C)(C(=O)OC)[C@H]2C1=O	-19%	·	·	-18%	?
O=C(CSc1ccccc1)Nc1ccccc1C(=O)O	·	?	18µM*	9%	·
CN(C)CC/C=C1\c2ccccc2Sc2cc(F)c(Cl)cc21	-9%	?	14µM*	?	?
CCOC(=O)c1nnn(-c2nc(N3CCCC3)nc(N3CCCC3)n2)c1-c1ccccc1	·	?	-2%	18µM*	·
SMILES	VACV mCherry inh	LASV entry inh	Marburg entry inh	HCV inhibitor	VACV Venus inh
CC(C)Oc1ccc(C(=O)N2CCN(c3nc4c(F)cc(F)cc4s3)CC2)cc1	-1%	17%[46.1 µM]	·	·	-9%
Nc1nc(N)c2nc(CNc3ccc(C(=O)N[C@@H](CCC(=O)O)C(=O)O)cc3)cnc2n1	-13%	·	·	·	-1%
Cc1ccc(S(=O)(=O)Nc2cccc3cccnc23)c([N+](=O)[O-])c1	?	10µM*	?	?	?
Cc1ccc(C(=O)C(C)CN2CCCCC2)cc1 (stereo not drawn)	-7%	·	·	·	-8%
Cc1cc(F)ccc1N1CCC(N2CCN(CCC(C)C)C(CCO)C2)CC1 (stereo not drawn)	?	?	?	10µM*	?
CCn1c(-c2ccccc2F)nc2cc(NC(C)=O)cc(C(=O)N(C)Cc3ccc4nccnc4c3)c21	-13%	·	·	·	-12%
Cc1ccc(S(=O)(=O)N2CCN(c3ccnc4cc(Cl)ccc34)CC2)cc1	-13%	-22%[46.1 µM]	5µM*	?	-4%
COc1ccccc1N1CCN(CCCCNC(=O)c2ccc3ccccc3c2)CC1	i	·	8.9µM*	?	-11%
CC(=O)[C@@]12C3[C@@H](CCN3C(=O)N[C@H]1c1ccccc1)[C@H]2c1ccccc1 (stereo partly drawn)	·	·	21%[14.2 µM]	·	·
CCCCC(=O)NC(c1ccc(N(CC)CC)cc1)c1ccc2cccnc2c1O (stereo not drawn)	?	?	?	1.4µM*	?
